For 62 compounds, Potency results are on record in PubChem BioAssay AID1345082 (National Center for Advancing Translational Sciences (NCATS), 2018).

The campaign covered roughly 94,000 compounds. About 4,000 (4.3%) were called active. A call without a number means that no potency is given here. Not shown: some 29% with an inconclusive outcome. The sample holds actives, similar compounds and a random draw of the others, so the mix is not that of the screen. Calls come from the whole dose curve; as a rule, active = well fitted inhibition curve with a large enough effect; inconclusive = small, poorly fitted or top-dose-only effect; inactive = no such curve, though single readings can be large or run the other way.
Potency is the fitted concentration of half-maximal effect.

The nature of this experiment: Cytotoxic Profiling in NIH 3T3 Cell Line of Diverse Libraries Using Quantitative High-Throughput Screening. Note: nearly all actives have a fitted effect of over 55% in size. To be noted: NIH 3T3 viability, CellTiter-Glo ATP luminescence, 48-72 h; series mostly up to 96.7 µM. The method in brief: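 Cytotoxicity was measured by CellTiter-Glo ATP luminescence after 48 or 72 h compound exposure at 37 °C. Mouse NIH 3T3 fibroblasts were seeded at 400 cells/well and dosed by 23 nL pin transfer.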
(ATP-based viability assays read luminescence as a measure of living cells.)
On to `COc1ccc(CN2CCC3(CC2)OCCN(Cc2ccccc2F)C3=O)cc1O`, for which the Potency entry is “inactive”. With `O=C(CN1C(=O)NC2(CCCCC2)C1=O)Nc1cccc(Br)c1` the entry was “inactive”. To `COc1ccc(-c2cc(-c3cnc4[nH]ccc4c3)cn3cncc23)cn1` belongs 39.8 µM (active). With `Cc1cccc(CN2CCc3ncc(C(=O)NCc4ccccc4)n3CC2)n1` the figure was 89.1 µM (active); with `COc1ccc(-c2ccccc2C(=O)N2CCC(NC(=O)Cc3ccc(F)cc3)CC2)nn1`, “inactive”; with `COc1cccc(C(=O)N2CCC(Cc3nc(-c4cnccn4)no3)CC2)c1`, “inactive”. For `Cc1cccc(C)c1-c1nc(C(=O)N2CCN(c3ncccn3)CC2)n2ccccc12`, the Potency was 39.8 µM (active). To `N[C@@H](Cc1cnc[nH]1)C(=O)N1CCC(c2cc(N3CCCC3)ncn2)CC1` belongs “inactive”; to `O=C(NCCc1ccccc1)c1ccc2nnc(-c3cccc(C(F)(F)F)c3)n2c1`, 39.8 µM (active). To `O=C(c1cccn1C1CC1)N1C[C@H](CO)C[C@H](CN2CCCC2)C1` belongs “inactive”; to `COc1ccccc1-c1onc(C)c1C(=O)NCCC(c1ccccc1)c1ccccc1`, 31.6 µM (active); to `Cc1cc(N2CCC3(CC2)CC(c2ccccc2)C(=O)N3C)ncn1` (configuration not stated), 79.4 µM (active). As for `COc1ccc(CNC(=O)[C@@H]2Cc3cn(Cc4ccncc4)c4cccc(c34)[C@H](CC(C)C)N2)cc1`, the Potency was 79.4 µM (active). With `COc1ccc(OC2CCN(C(C)=O)CC2)c(C(=O)N(C)Cc2ccc3nccnc3c2)c1` the entry was “inactive”.

As for `COc1ccc(N2CCC(NS(=O)(=O)C3CC3)C2=O)cc1` (configuration not stated), the Potency result was “inactive”. To `COc1ncccc1CNC[C@H]1COCc2nc3cc(C(F)(F)F)ccc3n21` belongs “inactive”; to `Cc1nn(-c2ccc(C(C)(C)C)cc2)c(C)c1[C@@H]1C=C[C@@H](NC(=O)c2ccco2)C1`, 35.5 µM (active); to `O=C(Cn1nc2c(cc1=O)CCCC2)NCc1cccc(F)c1`, “inactive”.

`Cc1noc(C)c1[S+](=O)([O-])N1CC(Oc2ccc(F)c(F)c2)C1`: the Potency result is “inactive”. To `COC1C(=O)N(c2cccc(F)c2)C12CCN(C(=O)C1(c3ccccc3)CC1)CC2` (configuration not stated) belongs “inactive”.

`Cc1cc(C2CCCN2C(=O)c2ccc(F)c(F)c2)on1` (configuration not stated): the Potency result was “inactive”. To `CN1C[C@@H](NC(=O)c2ccc(C#N)cc2)C[C@H]1c1nc(-c2ccc(OC(F)(F)F)cc2)no1` belongs 39.8 µM (active). To `C=CCOc1cccc(-c2nnc(CCC(=O)NCc3ccccc3)c(=O)[nH]2)c1` belongs “inactive”. To `CCOc1ccc2c(n1)CCN(C(=O)Nc1ccc(OC)cc1C)C2` belongs “inactive”. For `O=C(Nc1ccccc1)N1CCC(C(=O)N2CCC(N3CCOCC3=O)CC2)CC1`, the Potency result was “inactive”.

Regarding `CS(=O)(=O)N1Cc2ccccc2CC2(CCN(Cc3ccncc3)C2)C1` (configuration not stated), the Potency entry was “inactive”. In the case of `O=C(c1ccc2cc[nH]c2c1)N1CCCN(c2cc(-c3ccc(Cl)cc3)[nH]n2)CC1`, the Potency was 39.8 µM (active).

For the compound `CC1(C)[C@H](Cc2cc(CN3CCCCC3)on2)C[C@@H]1NS(C)(=O)=O`, the Potency entry is “inactive”. With `CCCOc1cc(C)c2c(c1C)C[C@H](C(C)C(=O)N1CCOCC1)CC2` (some centres not stated) the entry was “inactive”. With `Cc1ccccc1C(=O)N1CCC2(CC1)OCC(C(=O)N1CCOCC1)N2C(=O)c1cccc(F)c1` (configuration not stated) the entry was “inactive”; with `CC(C)CNC(=O)C1COC2(CCC(C)CC2)N1C(=O)c1cccc(F)c1` (configuration not stated), “inactive”. With `O=C(Cc1cccc(Cl)c1)N1CCC(c2nn(-c3ccc(Cl)cc3)c(=O)[nH]2)CC1`, the Potency was 44.7 µM (active). With `CCn1c(C2CCCN(C(=O)c3ccc(C(C)(C)C)cc3)C2)nn(C)c1=O` (configuration not stated) the entry was “inactive”; with `C[S+](=O)([O-])c1cccc(-c2ncc3c(n2)OCCN(Cc2ccc(F)cc2F)C3=O)c1`, 28.2 µM (active); with `O=C(O)C[C@@H]1CCN(C(=O)Nc2ccccc2)C[C@@H]1CC1=NCCc2cc(F)ccc21`, “inactive”. With `O=C(Cn1ccnc1)N1CCC(c2noc(-c3ccncc3)n2)C1` (configuration not stated) the entry was “inactive”; with `COc1ccccc1CNC(=O)c1nn(CC2CC2)c2c1CNCC2`, “inactive”; with `CC#CCn1cc2c3c(cccc31)[C@H](CC(C)C)N[C@H](C(=O)NCc1ccccc1OC)C2`, 31.6 µM (active). `CN(C)C[C@@H]1CN(c2ncccn2)C[C@H]1NC(=O)Cc1ccccc1Cl`: the Potency result is “inactive”. Turning to `COc1ccc(-c2[nH]ncc2CN2CCCC(C(=O)NCc3ccccc3)CCNC(=O)CC2)cc1` (configuration not stated), the Potency entry is “inactive”. With `COc1ccccc1CN(C(=O)c1cccc(-c2noc(C)n2)c1)C1CC1` the entry was “inactive”; with `CC(=O)NC(C)c1nnc2n1CCN([S+](=O)([O-])c1ccccc1)C2` (configuration not stated), “inactive”. To `COc1ccc(-c2[nH]nc3ncc(C(=O)Nc4ccccc4)nc23)c(C)c1` belongs 28.2 µM (active). To `CCOCCOC1CCN(C(=O)NCc2ccc(F)cc2)CC1` belongs “inactive”; to `O=C(Cc1ccc(F)cc1)NC1CCN(c2cn[nH]c(=O)c2)CC1`, “inactive”; to `COc1ccccc1NC(=O)Cn1c(C)cc2nc3n(c(=O)c21)CCC3`, “inactive”.

Take `O=C1NC[C@@H](CCC(=O)N2CCN(c3ccccn3)CC2)N2C[C@@H](NCc3ccccc3)C[C@@H]12`: the Potency entry is “inactive”. To `O=C(Nc1ccsc1)N[C@H]1C[C@H]2C(=O)NC[C@@H](CCC(=O)N3CCC(O)CC3)N2C1` belongs “inactive”; to `CC1(CCCCc2ccccc2)COc2ccc(C(=O)N3CC[S+](=O)([O-])CC3)cc2N1` (configuration not stated), “inactive”. To `O=C(Cn1nc(-c2ccco2)ccc1=O)NC1CCCc2c1[nH]c1c(Cl)cccc21` (configuration not stated) belongs “inactive”; to `O=C(C1CCC1)N1CCC(Oc2cccnc2)C1` (configuration not stated), “inactive”.

Consider `Cc1ncc2c(c1CNC(=O)c1ccccc1F)CCN(C(=O)Cc1cccc(F)c1)C2`, for which the Potency result is “inactive”. On to `O=C(c1ccc(F)c(F)c1)N1CCN(C2CCN(CCc3ccccc3)C2=O)CC1` (configuration not stated), for which the Potency entry was “inactive”. With `CCOc1cc(=O)n2c(c1C(=O)NCCc1ccccc1)CCCCC2` the entry was “inactive”; with `Cc1ccccc1OCC(=O)N1CCC2(CC1)NC(=O)N(Cc1ccccc1)C2=O`, “inactive”; with `COc1ccc(CC(=O)NC[C@@H]2C=C(C)[C@H](Cc3nc4ccncc4[nH]3)C[C@H]2C(C)C)cc1`, “inactive”. With `Cc1ccccc1NC(=O)Nc1ccnn1C1CCN(C(=O)CCN)CC1`, the Potency entry is “inactive”. With `COCc1cc(C[C@@H]2CC[C@H](O)[C@@H](CN(CC3CCCCC3)CC3CCCCC3)O2)no1` the entry was “inactive”. Regarding `O=C(N1CCN(c2cc(-c3ccc(Cl)cc3)[nH]n2)CC1)C1(c2ccccc2)CC1`, the Potency was 35.5 µM (active). To `O=C(NCc1cccnc1)C1CCCN(c2cnn(Cc3ccccc3)c(=O)c2)C1` (configuration not stated) belongs “inactive”. To `CC(=O)Nc1ccc(NC(=O)Cn2nc3c(cc2=O)CCCCC3)cc1` belongs “inactive”; to `CC(=O)NC[C@@H]1C=C(C)[C@H](CC(=O)N2CCCC2)C[C@H]1C(C)C`, “inactive”.
